Source: PubChem
This is a sample that favours compounds with a hit; in the whole collection about 7.5% have one here.
Vaccinia mCherry: qHTS for Stage-Specific Inhibitors of Vaccinia Orthopoxvirus: mCherry Reporter Primary qHTS | Vaccinia virus mCherry reporter infection, fluorescence | Potency, µM (doses to about 36.5 µM), without a hit: at the top dose activity change, negative = inhibition, actives largely listed as inhibitors | 310,000 compounds, 0.63% hits | AID 720579, 2013; calls by dose curve; tested in A549 cells; also: potency is read from the fitted curve at half-maximal effect; % is scaled to controls: 0 for no effect and ±100 for the full control effect; nearly all actives have a fitted effect of over 35% in size
FBPA Giardia inh: qHTS Assay for Inhibitors of Fructose-1,6-bisphosphate Aldolase from Giardia Lamblia. Potency, µM (titrated, usually from 59.6 µM), for inactives: at the top dose activity, negative = inhibition, actives largely listed as inhibitors. purified Giardia FBPA. 290,000 compounds, 0.71% hits. A8B2U2; also: potency is read from the fitted curve at half-maximal effect; % is scaled to controls: 0 for no effect and ±100 for the full control effect; nearly all actives have a fitted effect of over 55% in size
Target sequence (A8B2U2 whole entry, looked up): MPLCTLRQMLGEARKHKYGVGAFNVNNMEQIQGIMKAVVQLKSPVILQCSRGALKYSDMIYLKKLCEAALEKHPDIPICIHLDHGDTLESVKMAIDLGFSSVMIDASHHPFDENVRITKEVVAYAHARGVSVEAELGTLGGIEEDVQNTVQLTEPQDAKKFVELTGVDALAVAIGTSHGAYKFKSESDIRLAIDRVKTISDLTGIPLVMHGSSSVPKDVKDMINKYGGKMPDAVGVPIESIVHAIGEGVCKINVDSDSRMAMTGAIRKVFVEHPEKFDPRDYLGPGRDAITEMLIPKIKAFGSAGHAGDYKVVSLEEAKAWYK
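Giardia FBPA (40 nM reagent) was preincubated 10 min at RT with compound (up to 57.5 uM final), then substrate plus GAPDH/TPI/NAD/arsenate coupling system with diaphorase/resazurin was added; resorufin fluorescence (525/598 nm) was read after 20 min.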
VACV Venus inh: qHTS for Stage-Specific Inhibitors of Vaccinia Orthopoxvirus: Venus Reporter Primary qHTS; Vaccinia virus Venus reporter expression, fluorescence; AID 720580, 2013; 330,000 compounds, 0.46% hits; Potency, µM (highest dose often 36.5 µM), inactives show top-dose activity change, negative = inhibition, usual class: inhibitors; calls by dose curve; tested in A549 cells; also: potency is read from the fitted curve at half-maximal effect; % is scaled to controls: 0 for no effect and ±100 for the full control effect; nearly all actives have a fitted effect of over 30% in size
FMDV inh: High Throughput Screening for Foot and Mouth Disease Virus Antivirals; FMDV antiviral cell-based qHTS; Potency, µM (top dose mostly 57.9 µM), for the others: at the highest dose activity change, negative = inhibition, usual class: inhibitors; 410,000 compounds, 1.2% hits; AID 1159524, 2015; calls by dose curve; tested in HEK293T cells; also: read-out not given here; potency is read from the fitted curve at half-maximal effect; % is scaled to controls: 0 for no effect and ±100 for the full control effect; nearly all actives have a fitted effect of over 45% in size
HCMV inh: qHTS Assay for inhibitors of the human cytomegalovirus (HCMV) | HFF cells, HCMV-luciferase reporter, 72 h; stronger effect = lower value | AID 1259415, 2018 | activity change, negative = inhibition, % at 57.5 µM | 410,000 compounds, 4.5% hits; in the data active = activity change below about -60%; inconclusive = no clear call, values can overlap the other calls; inactive = above about -39%; also: % is scaled to controls: 0 for no effect and ±100 for the full control effect
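Inhibition of viral replication was scored as loss of reporter luminescence in HFFs infected with HCMV-luciferase (MOI 1 PFU/cell) for 72 h; compounds tested at 2 doses, normalized to buffer and Salinomycin controls.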
HCV inhibitor: qHTS Assay for Inhibitors of Hepatitis C Virus (HCV) | Huh7.5.1 HCVcc-Cre infection, luciferase reporter, 44 h | Potency, µM (doses to about 41.8 µM), for inactives: top-dose activity change, negative = inhibition, hits mostly inhibitors | 340,000 compounds, 3.4% hits | AID 651820, 2012; also: potency is read from the fitted curve at half-maximal effect; % is scaled to controls: 0 for no effect and ±100 for the full control effect
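Antiviral activity was scored by luciferase reporter output from cells infected with HCVcc-Cre (~0.5 moi) in presence of compound, 44 h infection period, cells seeded 1,000/well 4 h prior.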
HCV inh confirm: qHTS Assay for Inhibitors of Hepatitis C Virus (HCV): Confirmation Assay for Cherry-picked Compounds | shares compounds with HCV inhibitor | Potency, µM (titrated, usually from 41.8 µM), inactives show top-dose activity, negative = inhibition, actives largely listed as inhibitors | HCVcc-Cre infectious virus cell assay, luciferase, inhibition | 640 compounds, 78% hits; also: potency is read from the fitted curve at half-maximal effect; nearly all actives have a fitted effect of over 80% in size
HCV cytotox: qHTS Assay for Inhibitors of Hepatitis C Virus (HCV): Cytotoxicity Counterscreen for Cherry-picked Compounds | Potency, µM (titrated, usually from 41.8 µM), for the others: at the top dose activity change, negative = cytotoxicity, usual class: inhibitors | HCV host cell line cytotoxicity counterscreen | shares compounds with HCV inhibitor | 640 compounds, 22% hits;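 also: potency is read from the fitted curve at half-maximal effect; 44 h compound exposure; % is scaled to controls: 0 for no effect and ±100 for the full control effect; nearly all actives have a fitted effect of over 55% in size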
* marks the source's active call; other numbers are inactive results; i = inactive; ? = inconclusive; . = not tested or not shown. Unless noted, calls follow the shape of the dose curve; as a rule, active = well fitted curve in the direction sought with a large enough effect; inconclusive = small, poorly fitted or top-dose-only effect, or another doubt; inactive = no such curve, though single readings can be large; an effect the other way counts as inactive or inconclusive.

SMILES	Vaccinia mCherry	FBPA Giardia inh	VACV Venus inh	FMDV inh	HCMV inh	HCV inhibitor	HCV inh confirm	HCV cytotox
COc1ccc(CNC(=O)c2ccc3c(c2)N(Cc2ccccc2F)C(=O)c2ccccc2S3=O)cc1 (centres undefined)	-1%	.	-1%	-10%	21	.	.	.
CCC[C@H]1[C@H](NCc2cccs2)CC[C@@]23CCCN2C(=O)CCC[C@@H]13	.	.	.	.	6	.	.	.
CCOc1ccccc1NC(=O)CSc1nnc(Cc2ccc(OC)cc2)c(=O)n1N	i	.	-12%	-14%	8	?	7.9µM*	26%
Cc1onc(-c2ccccc2)c1C(=O)N/N=C/c1cc(Br)c(O)c(Br)c1	?	-3%	?	?	2	-15%	.	.
COc1ccc(NC(=O)C2CCCCN2N)cc1OCC(C)C (centres undefined)	-12%	?	-15%	.	99	?	?	38%
CCC(=O)c1cc2c(cc1NC(=O)c1ccccc1)OCCO2	-25%	5%	-5%	.	5	4µM*	4µM*	28%
Cc1nc(-c2ccc(C(=O)Nc3cccc(Br)c3)cc2)cs1	.	-4%	.	-40%	-68*	4.5µM*	2.8µM*	4µM*
Cc1ccc(C2=CC(C)(c3ccc(C)cc3)Nc3nc(C(F)(F)F)nn32)cc1 (centres undefined)	-4%	-9%	-8%	-22%	-23	?	.	.
C=CC(C)(C)c1c2occc2c(O)c2ccc(=O)oc12	-4%	.	-12%	?	50	-9%	.	.
Cc1cccc(-c2cccc(C(=O)N3CCc4c(cnc(C)c4CNC(=O)c4cncs4)C3)c2)c1	-20%	.	-10%	-19%	.	.	.	.
COc1ccc([N+](=O)[O-])cc1NC(=O)C(C)Sc1nc(C)c(C)c(C)n1 (centres undefined)	-2%	-4%	-10%	-10%	-7	5.6µM*	13µM*	34%
Cc1ccc(C(=O)Nc2cccc(C(=O)N3CCOCC3)c2)cc1	.	-2%	.	-2%	80	2%	.	.
COc1ccc(NC(=O)c2ccccc2OCc2c(C)noc2C)cc1OC	-1%	.	-16%	-14%	34	?	?	15%
COc1ccc(Cn2cnc3c(NS(C)(=O)=O)c(C)c(C)cc32)cc1	-13%	-8%	-9%	?	98	3.2µM*	0.011µM*	5%
c1ccc(Nc2nc(-c3ccncc3)nc3ccccc23)cc1	-7%	-8%	-11%	?	38	?	5µM*	-95%
COc1ccc(OC)c(NC(=O)COC(=O)[C@H](Cc2ccccc2)NC(=O)c2ccco2)c1	.	.	.	-16%	-10	22%	.	.
CC(C)(C)c1ccc(C(=O)C[n+]2cccc(Br)c2)cc1	-15%	.	-16%	.	.	.	.	.
O=C1NC(Cc2ccccc2)c2nc3ccc(F)cc3c(=O)n2-c2cc(Cl)ccc21 (centres undefined)	.	.	.	.	-3	20%	.	.
CCn1c(N)cc(=O)[nH]c1=S	-12%	.	-3%	-10%	4	8%	.	.
CC(=O)Nc1nonc1-c1nnc(SCC(=O)N(C)c2ccccc2)n1C	0%	.	-7%	4%	-9	.	.	.
CN(C)CCNC(=O)c1ccc(COc2ccc(Cl)cc2Cl)cc1	.	4%	.	-15%	51	7.9µM*	16µM*	-41%
CCOC(=O)C1CCCN(C(=O)c2ccc3ccccc3c2)CC1 (centres undefined)	0%	.	-7%	26%	-25	.	.	.
Cc1ccc(S(=O)(=O)NCc2ccncc2)c(C)c1C	-15%	-21%	-17%	-10%	-83*	0.79µM*	0.79µM*	-95%
Cc1ccnc2ccc3ccccc3c12	-12%	.	-31%	.	.	.	.	.
Cc1ccc(N2CC(C(=O)NC3CC3)CC2=O)cc1 (centres undefined)	-5%	7%	5%	1%	12	6%	.	.
SMILES	Vaccinia mCherry	FBPA Giardia inh	VACV Venus inh	FMDV inh	HCMV inh	HCV inhibitor	HCV inh confirm	HCV cytotox
COCCN(Cc1nc(C(c2ccccc2)c2ccccc2)no1)C(C)C	i	0%	-2%	1%	5	-2%	.	.
O=C(Nc1ccccc1N1CCOCC1)C1=NN(c2ccccc2)C(=O)CC1	-23%	.	-30%	?	-6	20%	.	.
O=C(Nc1cccc(C(F)(F)F)c1)C1CCN(S(=O)(=O)c2ccc(N3CCCC3=O)cc2)CC1	.	.	.	?	-66*	6.3µM*	8.9µM*	14µM*
O=C1[C@H](Cc2ccccc2)NCC=CC[C@H](c2ccc(Cl)cc2)N1Cc1ccc(Cl)cc1	-25%	.	?	?	-23	-11%	.	.
Cc1ccc(-c2nc(S(=O)(=O)c3ccc(C)cc3)c(SCC(=O)Nc3ccc(F)cc3)o2)cc1	?	.	?	-16%	-2	.	.	.
COc1ccc(C(=O)Nc2cc(OC)cc3cccnc23)cc1	.	0%	.	16%	138	?	14µM*	4%
CC(C)N(C(=O)Nc1ccc2nsnc2c1)C(C)C	.	?	.	0%	-101*	4.5µM*	-16%	35%
O=C(Nc1ncc(Cc2ccc(C(F)(F)F)cc2)s1)c1ccc(-c2cccc([N+](=O)[O-])c2)o1	?	1%	-29%	?	?	2.5µM*	13µM*	?
COc1cc2c(cc1NC(=O)C(Cl)Cl)-c1ccc(NC(=O)C(Cl)Cl)cc1C2	13µM*	.	10µM*	2%	-68*	?	18µM*	?
COc1ccccc1N1CCN(c2nc(-c3ccc(C)cc3)nc3ccccc23)CC1	-14%	.	-16%	?	-21	.	.	.
CCOc1ccc(CCNS(=O)(=O)c2cnc[nH]2)cc1OCC	-14%	-1%	-17%	3%	-19	6.3µM*	?	-9%
C[C@@H](CSc1ccc(Br)cc1)CN1CC[C@H](NC(=O)OCc2ccccc2)CCC1=O	-6%	.	?	25µM*	-25	4.5µM*	14µM*	-63%
CCn1cc(/C=C/c2cc[n+](C)cc2)c2ccccc21	.	?	.	-22%	-97*	2.5µM*	1.8µM*	4µM*
